# Measurements taken from PubChem BioAssay.
# A number with no mark means an inactive call. For part of these data: Results with a measured potency or affinity are listed apart. Calls of active or inactive are those of the source. Unless noted, how the calls were made is not given here.
# How the values were obtained:
# [1] = antimalarial activity against Dd2 strain (AID 2302;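 active means growth inhibition above 50% at the single 2 µM test dose, taken to imply half-maximal potency below 2 µM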;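 further: 0% = DMSO untreated growth and 100% = chloroquine plus artemisinin killed control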); settings: P. falciparum Dd2 in RBCs, LDH growth readout, 72 h; at 2 µM; hits give high values
# [2] = human hepatoma cell viability loss – ATP luminescence, cytotoxicity control for P. falciparum antimalarial project, primary screen (AID 2303;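 active means inhibition above 50%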;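 further: 0% = DMSO wells and 100% = digitonin-killed cells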); settings: HepG2 viability, 24-48 h, at 10 µM, hits give high values
# [3] = target: L-lactate dehydrogenase (Plasmodium falciparum (isolate CDC / Honduras)) (UniProt Q27743); assay: PfLDH activity inhibition – cell lysate, 3D7 strain, counter-screen for P. falciparum growth inhibition project (AID 2304);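 further: 0% = vehicle and 100% = reference inhibitor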; settings: P. falciparum 3D7 crude extract, LDH APAD/NBT absorbance; at 2 µM; hits give high values
# L-lactate dehydrogenase (Plasmodium falciparum (isolate CDC / Honduras)), sequence (Q27743 whole entry, looked up): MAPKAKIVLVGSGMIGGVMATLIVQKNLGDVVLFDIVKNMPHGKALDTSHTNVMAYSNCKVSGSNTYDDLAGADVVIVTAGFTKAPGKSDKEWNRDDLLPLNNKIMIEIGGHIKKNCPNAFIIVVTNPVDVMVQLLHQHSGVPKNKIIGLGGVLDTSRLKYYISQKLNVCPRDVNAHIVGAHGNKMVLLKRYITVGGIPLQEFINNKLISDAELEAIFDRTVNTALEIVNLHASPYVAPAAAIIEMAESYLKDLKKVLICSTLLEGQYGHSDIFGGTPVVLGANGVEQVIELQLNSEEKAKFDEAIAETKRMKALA
# [4] = inhibition of 3D7 malaria parasite growth – strain 3D7 (AID 2306);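 further: 0% = DMSO wells and 100% = chloroquine plus artemisinin control wells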; settings: P. falciparum 3D7 erythrocytic growth, LDH absorbance, 72 h; at 2 µM; hits give high values
# [5] = target: Plasmodium falciparum protein kinase 6 (PK6, PF3D7_1337100) (UniProt Q8IDW1); assay: PfPK6 kinase inhibitors, biochemical, TCAMS library (AID 1159586); settings: recombinant PfPK6, Kinase-Glo ATP depletion luminescence
# Plasmodium falciparum protein kinase 6 (PK6, PF3D7_1337100), sequence (Q8IDW1 1-305): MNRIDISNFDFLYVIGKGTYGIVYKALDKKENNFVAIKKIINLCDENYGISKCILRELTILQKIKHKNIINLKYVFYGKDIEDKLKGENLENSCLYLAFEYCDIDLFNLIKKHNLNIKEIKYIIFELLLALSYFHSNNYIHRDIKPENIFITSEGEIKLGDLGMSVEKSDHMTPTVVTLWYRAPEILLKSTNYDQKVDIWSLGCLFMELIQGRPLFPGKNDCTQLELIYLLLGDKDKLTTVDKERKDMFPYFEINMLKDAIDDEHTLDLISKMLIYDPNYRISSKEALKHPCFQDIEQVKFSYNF
# [6] = target: Protein kinase 7 (PK7), Plasmodium falciparum 3D7 (PF3D7_0213400) (UniProt Q7YTF7); assay: inhibition of Plasmodium PK7 catalytic activity – biochemical, TCAMS antimalarial set, Kinase-Glo luminescence (AID 1159587); settings: recombinant PfPK7, Kinase-Glo ATP depletion luminescence
# Protein kinase 7 (PK7), Plasmodium falciparum 3D7 (PF3D7_0213400), sequence (Q7YTF7 1-343): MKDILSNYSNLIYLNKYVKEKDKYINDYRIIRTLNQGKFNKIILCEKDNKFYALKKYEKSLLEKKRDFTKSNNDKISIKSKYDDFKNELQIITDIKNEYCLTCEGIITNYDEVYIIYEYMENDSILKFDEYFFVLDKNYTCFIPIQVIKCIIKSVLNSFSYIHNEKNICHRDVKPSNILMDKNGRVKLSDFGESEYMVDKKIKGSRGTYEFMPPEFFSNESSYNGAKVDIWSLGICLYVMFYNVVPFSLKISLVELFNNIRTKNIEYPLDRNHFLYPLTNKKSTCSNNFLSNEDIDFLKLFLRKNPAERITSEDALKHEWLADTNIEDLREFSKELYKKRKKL
# [7] = target: Calcium-dependent protein kinase 4 (Plasmodium falciparum (isolate 3D7)) (UniProt Q8IBS5); assay: PfCDPK4 kinase inhibitors, biochemical, TCAMS library (AID 1159588; cut-off not given, nearly all actives have IC50 up to about 0.91 µM); settings: recombinant PfCDPK4, Kinase-Glo ATP depletion luminescence
# Calcium-dependent protein kinase 4 (Plasmodium falciparum (isolate 3D7)), sequence (Q8IBS5 whole entry, looked up): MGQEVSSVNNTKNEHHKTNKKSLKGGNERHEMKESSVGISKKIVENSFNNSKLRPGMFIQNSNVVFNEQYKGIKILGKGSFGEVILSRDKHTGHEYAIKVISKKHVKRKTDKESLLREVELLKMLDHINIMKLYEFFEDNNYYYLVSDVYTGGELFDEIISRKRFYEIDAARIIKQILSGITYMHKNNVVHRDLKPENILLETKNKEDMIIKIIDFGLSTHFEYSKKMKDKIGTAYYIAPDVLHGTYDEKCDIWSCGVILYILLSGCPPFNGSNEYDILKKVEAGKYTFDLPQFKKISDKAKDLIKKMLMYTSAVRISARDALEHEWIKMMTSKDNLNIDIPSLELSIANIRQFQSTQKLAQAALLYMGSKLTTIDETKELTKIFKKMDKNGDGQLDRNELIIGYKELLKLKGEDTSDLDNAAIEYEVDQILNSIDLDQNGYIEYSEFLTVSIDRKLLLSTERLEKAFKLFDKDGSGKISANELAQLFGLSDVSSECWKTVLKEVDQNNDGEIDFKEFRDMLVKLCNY
Compound,growth inhibition [1],inhibition [2],inhibition [3] [%],growth inhibition [4],outcome [5],outcome [6],outcome [7]
CS(=O)(=O)c1cccc(-c2cnc3[nH]cc(-c4cccc(CCN)c4)c3c2)c1,74% (active),-12%,-5,99% (active),inactive,inactive,inactive
CC(C)(CNC(=O)[C@H]1CCCN1)c1nc(-c2ccc(Cl)c(O)c2)c(-c2ccncc2)[nH]1,95% (active),-11%,-1,86% (active),inactive,inactive,inactive
CCn1c(-c2nc(-c3ccnc(N4CCN(C)CC4)c3)cnc2N)nc2cc(S(C)(=O)=O)ccc21,76% (active),44%,-1,101% (active),inactive,inactive,inactive
CN(C)CCNCc1ccc(-c2ccc3c(Nc4ccc(Oc5ccccc5)cc4)ccnc3c2)o1,99% (active),19%,2,100% (active),inactive,inactive,inactive
COc1ccc(-c2cnc3ccc(NC4CCC(O)CC4)nn23)cn1 (centres undefined),73% (active),54% (active),4,98% (active),inactive,inactive,inactive
N#Cc1ccc(-c2cnc3ccc(NCCc4cccnc4)nn23)cc1,81% (active),27%,6,99% (active),inactive,inactive,inactive
O=C(NCCN1CCCCC1)c1cccc(Nc2nccc(Nc3ccc(Oc4ccccc4)cc3)n2)c1,86% (active),50% (active),-2,99% (active),inactive,inactive,inactive
Cc1nnc(-c2cccc(Nc3ccnc4cc(-c5nccs5)ccc34)c2)o1,89% (active),38%,-2,95% (active),inactive,inactive,inactive
CC(C)(CNC(=O)C1CCN(Cc2ccc(Cl)cc2)CC1)c1nc(-c2ccc(Cl)c(O)c2)c(-c2ccncc2)[nH]1,83% (active),36%,-6,100% (active),inactive,inactive,inactive
CC(C)(C)CNCC(C)(C)c1nc(-c2ccc(Cl)c(O)c2)c(-c2ccncc2)[nH]1,98% (active),42%,5,101% (active),inactive,inactive,inactive
CC(C)(CNCCOc1ccc(Cl)cc1)c1nc(-c2ccc(Cl)c(O)c2)c(-c2ccnc(N)n2)[nH]1,19%,45%,-6,97% (active),inactive,inactive,inactive
Oc1cc(Nc2ccnc3cc(I)ccc23)c(F)cc1Cl,77% (active),-3%,-3,92% (active),inactive,inactive,inactive
O=C(NCCCN1CCCCC1)c1ccc(Nc2nccc(Nc3ccc(Oc4ccccc4)cc3)n2)cc1,61% (active),30%,-3,100% (active),inactive,inactive,inactive
O=C(NCCN1CCC(c2ccncc2)CC1)c1cccc(Nc2nccc(Nc3ccc(Oc4ccccc4)cc3)n2)c1,91% (active),60% (active),-3,101% (active),inactive,inactive,inactive
CN1CCN(CCCNCc2ccc(Nc3nccc(Nc4ccc(Oc5ccccc5)cc4)n3)cc2)CC1,9%,17%,0,100% (active),inactive,inactive,inactive
CC(C)(CNC(=O)C1CCN(CCOCc2ccccc2)CC1)c1nc(-c2ccc(Cl)c(O)c2)c(-c2ccncc2)[nH]1,18%,11%,-14,101% (active),inactive,inactive,inactive
CN(C)CCN(C)Cc1ccc(-c2ccc3c(Nc4ccc(Cl)cc4F)ccnc3c2)o1,76% (active),20%,1,100% (active),inactive,inactive,inactive
CC(C)(CN)c1nc(-c2ccc(Cl)c(O)c2)c(-c2ccnc(N)n2)[nH]1,95% (active),34%,-5,95% (active),inactive,inactive,inactive
CN(C)CCN(C)Cc1ccc(-c2ccc3c(Nc4ccc(Oc5ccccc5)cc4)ccnc3c2)o1,100% (active),5%,-4,100% (active),inactive,inactive,inactive
Cn1c(Nc2cc(C(C)(C)C)on2)nc2cc(Nc3ccnc(Nc4cccc(CS(C)(=O)=O)c4)n3)ccc21,94% (active),63% (active),-4,99% (active),inactive,inactive,inactive
Cc1nc(-c2cccc(Nc3ccnc4cc(-c5nccs5)ccc34)c2)no1,90% (active),37%,-2,99% (active),inactive,inactive,inactive

Compound,growth inhibition [1],inhibition [2],inhibition [3] [%],growth inhibition [4],outcome [5],outcome [6],outcome [7]
CN1CCN(Cc2cccc(Nc3nccc(Nc4ccc(Oc5ccccc5)cc4)n3)c2)CC1,80% (active),30%,2,97% (active),inactive,inactive,inactive
CN(C)CCOc1ccc(-c2cc(-c3ccc(Cl)c(O)c3)c(-c3ccnc(N)n3)o2)cc1,95% (active),43%,2,100% (active),inactive,inactive,inactive
O=C(NC1CC1)c1ccc(Nc2nccc(-c3c(-c4cccc(NC(=O)c5c(F)cccc5F)c4)nn4ccccc34)n2)cc1,96% (active),84% (active),-1,94% (active),inactive,inactive,inactive
CC(C)(CNCc1ccc(Cl)c(Cl)c1)c1nc(-c2ccc(Cl)c(O)c2)c(-c2ccncc2)[nH]1,97% (active),43%,-3,101% (active),inactive,inactive,inactive
CC(C)(NCc1ncc[nH]1)c1nc(-c2ccc(Cl)c(O)c2)c(-c2ccncc2)[nH]1,97% (active),42%,3,95% (active),inactive,inactive,inactive
COc1ccc(-c2cnn3ccc(Nc4cc(OC)c(OC)c(OC)c4)nc23)cc1OC,100% (active),57% (active),-4,98% (active),inactive,inactive,inactive
CCOC(=O)c1cccc(NC(=O)Nc2cccc(-c3ncc(OCCCN)c4c3nc(-c3nonc3N)n4CC)c2)c1,98% (active),16%,2,100% (active),inactive,inactive,inactive
CN1CCN(Cc2cccc(-c3ccc4c(Nc5cc(O)c(Cl)cc5F)ccnc4c3)c2)CC1,100% (active),-1%,4,102% (active),inactive,inactive,inactive
CC(C)(CNC(=O)[C@@H]1CCCCN1)c1nc(-c2ccc(Cl)c(O)c2)c(-c2ccncc2)[nH]1,96% (active),-8%,-10,97% (active),inactive,inactive,inactive
CNCC(C)(C)c1nc(-c2ccc(Cl)c(O)c2)c(-c2ccncc2)[nH]1,96% (active),46%,-2,98% (active),inactive,inactive,inactive
CN(C)Cc1ccc(-c2ccc3c(Nc4ccc(Oc5ccccn5)cc4)ccnc3c2)o1,100% (active),18%,1,101% (active),inactive,inactive,inactive
COc1ccc(C(=O)NCC(C)(C)c2nc(-c3ccc(Cl)c(O)c3)c(-c3ccncc3)[nH]2)cc1OCCN(C(C)C)C(C)C,96% (active),62% (active),4,102% (active),inactive,inactive,inactive
CCNC(=O)Nc1ccc(-c2cnc(N)c(-c3nc4ccc(OC)cc4[nH]3)c2)cc1,43%,51% (active),1,100% (active),inactive,inactive,inactive
Clc1ccc(-c2cnc3ccc(NCCc4cccnc4)nn23)cc1,32%,34%,-4,97% (active),inactive,inactive,inactive
CC(C)(CNCc1ccc(OC(F)(F)F)cc1)c1nc(-c2ccc(Cl)c(O)c2)c(-c2ccncc2)[nH]1,99% (active),38%,-2,102% (active),inactive,inactive,inactive
Cc1ccc(Nc2nc3cc(N(C)c4ccnc(Nc5cccc(CCS(C)(=O)=O)c5)n4)ccc3n2C)cc1,73% (active),78% (active),4,99% (active),inactive,inactive,inactive
Nc1ncc(-c2cn[nH]c2)cc1-c1nc2ncc(Cl)cc2[nH]1,70% (active),40%,1,100% (active),inactive,inactive,inactive
CN1CCN(Cc2ccc(-c3ccc4c(Nc5cc(O)c(Cl)cc5F)ccnc4c3)o2)CC1,99% (active),2%,-4,100% (active),inactive,inactive,inactive
CN(C)CCNCc1ccc(-c2ccc3c(Nc4ccc(Cl)cc4F)ccnc3c2)o1,100% (active),14%,-4,99% (active),inactive,inactive,inactive
Cc1ccc(O)cc1Nc1ccnc2cc(-c3cccc(CNCCS(C)(=O)=O)c3)ccc12,100% (active),9%,2,99% (active),inactive,inactive,inactive
CN1CCC=C(C(=O)NCC(C)(C)c2nc(-c3ccc(Cl)c(O)c3)c(-c3ccncc3)[nH]2)C1,96% (active),39%,-1,96% (active),inactive,inactive,inactive
